Test results from PubChem BioAssay AID1159580 (chemical genetic matrix, 2015).
The campaign covered roughly 5,500 compounds. About 2,000 (36%) were called active. Another 18% or so got no clear call; they are omitted. Rule as the data show it: active = normalized growth mostly below about 0.91 (no sharp cut-off); inconclusive = no clear call, values can overlap the other calls; inactive = mostly above about 0.92. The list shows a part of the results.

Test: chemical genetic growth profiling, strain panel (AID 1159580);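 also: tested at 20 µM; growth read once vehicle control cultures reached saturation at 30 °C; 1 = growth at the plate median or of vehicle wells; lower values mean less growth of the strain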
Conditions: S. cerevisiae deletion strains, growth OD

Measured: normalized growth

CN1CCc2cc(O)cc3c2[C@H]1Cc1ccc(O)c(O)c1-3
inactive: locus YAL040C, strain CLN3, stronger effect = lower value 1.06 | locus YDR363W, strain ESC2, stronger effect = lower value 0.927 | locus YER002W, strain NOP16, stronger effect = lower value 1 | locus YGR078C, strain PAC10, stronger effect = lower value 0.946 | locus YNL153C, strain GIM3, stronger effect = lower value 0.902 | locus YNL175C, strain NOP13, stronger effect = lower value 0.994 | locus YNL197C, strain WHI3, stronger effect = lower value 1.02 | locus YNL224C, strain SQS1, stronger effect = lower value 1.03 | locus YOR083W, strain WHI5 (second series), stronger effect = lower value 0.912
active: locus YAL013W, strain DEP1, stronger effect = lower value 0.844 | locus YCL061C, strain MRC1 (second series), stronger effect = lower value 0.794 | locus YJR075W, strain HOC1, stronger effect = lower value 0.492 | locus YMR307W, strain GAS1, stronger effect = lower value 0.798 | locus YNL322C, strain KRE1, stronger effect = lower value 0.786 | locus YPL055C, strain LGE1, stronger effect = lower value 0.575 | locus YPL241C, strain CIN2, stronger effect = lower value 0.876
